In PubChem BioAssay AID1159580 (chemical genetic matrix, 2015):
About 2,000 (36%) of roughly 5,500 compounds were called active. Inconclusive results (about 18%) are left out. Rule as the data show it: active = normalized growth mostly below about 0.91 (no sharp cut-off); inconclusive = no clear call, values can overlap the other calls; inactive = mostly above about 0.92. The list shows a part of the results.

Assay: chemical genetic growth profiling, strain panel (AID 1159580);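 also: tested at 20 µM; growth read once vehicle control cultures reached saturation at 30 °C; 1 = growth at the plate median or of vehicle wells; lower values mean less growth of the strain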
Conditions: S. cerevisiae deletion strains, growth OD

Measured: normalized growth

CC(=O)O[C@H]1C[C@@]2(C)[C@H](c3ccoc3)OC(=O)[C@H]3O[C@]32[C@@]2(C)C1[C@]1(C)C(C[C@H]2OC(C)=O)C(C)(C)[C@H](OC(C)=O)C[C@@H]1OC(C)=O (stereo partly drawn)
active: locus YGL253W, strain hxk2, hits give low values 0.907
inactive: locus YAL013W, strain DEP1, hits give low values 0.999 | locus YAL021C, strain ccr4, hits give low values 1.04 | locus YAL026C, strain drs2, hits give low values 0.97 | locus YAL030W, strain snc1, hits give low values 0.997 | locus YBL061C, strain skt5, hits give low values 0.993 | locus YBR009C, strain hhf1, hits give low values 1.05 | locus YBR021W, strain FUR4, hits give low values 1.02 | locus YBR023C, strain chs3, hits give low values 1 | locus YBR171W, strain sec66, hits give low values 0.958 | locus YBR229C, strain ROT2, hits give low values 0.949 | locus YBR231C, strain swc5, hits give low values 1 | locus YBR279W, strain paf1, hits give low values 0.998 | locus YCL011C, strain gbp2, hits give low values 0.998 | locus YCL016C, strain dcc1, hits give low values 1.05 | locus YCL029C, strain bik1, hits give low values 0.971 | locus YCL061C, strain MRC1, hits give low values 1 | locus YCL069W, strain vba3, hits give low values 0.975 | locus YCR088W, strain abp1, hits give low values 0.99 | locus YDL005C, strain med2, hits give low values 0.968 | locus YDL035C, strain GPR1, hits give low values 0.968 | locus YDL040C, strain nat1, hits give low values 0.99 | locus YDL074C, strain BRE1, hits give low values 0.999 | locus YDL101C, strain DUN1, hits give low values 0.974 | locus YDL134C, strain PPH21, hits give low values 0.986 | locus YDL185W, strain tfp1, hits give low values 0.953 | locus YDL192W, strain arf1, hits give low values 0.992 | locus YDR001C, strain nth1, hits give low values 0.989 | locus YDR069C, strain doa4, hits give low values 0.972 | locus YDR101C, strain arx1, hits give low values 0.946 | locus YDR137W, strain rgp1, hits give low values 1 | locus YDR159W, strain sac3, hits give low values 0.918 | locus YDR162C, strain NBP2, hits give low values 1.01 | locus YDR195W, strain ref2 0.981 | locus YDR297W, strain sur2, hits give low values 0.982 | locus YDR318W, strain mcm21, hits give low values 0.973 | locus YDR334W, strain swr1, hits give low values 0.975 | locus YDR335W, strain msn5, hits give low values 0.997 | locus YDR388W, hits give low values 0.983 | locus YDR392W, strain spt3, hits give low values 1 | locus YDR502C, strain sam2, hits give low values 0.987 | locus YEL003W, strain gim4, hits give low values 0.967 | locus YEL037C, strain rad23, hits give low values 0.989 | locus YEL061C, strain CIN8 (second series), hits give low values 0.978 | locus YEL061C, strain CIN8, hits give low values 0.997 | locus YER015W, strain faa2, hits give low values 0.997 | locus YER016W, strain bim1, hits give low values 0.98 | locus YER110C, hits give low values 0.974 | locus YER111C, strain swi4, hits give low values 0.979 | locus YER155C, strain BEM2 (second series), hits give low values 1.02 | locus YER155C, strain BEM2, hits give low values 1.01 | locus YER167W, strain BCK2, hits give low values 0.981 | locus YFR010W, strain ubp6, hits give low values 0.955 | locus YGL078C, strain dbp3, hits give low values 0.972 | locus YGL086W, strain mad1, hits give low values 0.996 | locus YGL167C, strain pmr1, hits give low values 0.99 | locus YGL173C, strain kem1, hits give low values 0.964 | locus YGL227W, strain vid30, hits give low values 0.983 | locus YGL240W, strain doc1, hits give low values 0.978 | locus YGL248W, strain PDE1, hits give low values 0.989 | locus YGR135W, strain pre9, hits give low values 1 | locus YGR252W, strain gcn5, hits give low values 0.94 | locus YHR013C, strain ard1, hits give low values 1.01 | locus YHR027C, strain rpn1, hits give low values 0.993 | locus YHR030C, strain SLT2, hits give low values 0.991 | locus YHR079C, strain IRE1 (second series), hits give low values 0.991 | locus YHR094C, strain hxt1, hits give low values 0.975 | locus YHR129C, strain ARP1, hits give low values 0.995 | locus YHR142W, strain chs7, hits give low values 1 | locus YHR200W, strain rpn10, hits give low values 0.977 | locus YIL066C, strain RNR3, hits give low values 0.949 | locus YIL073C, strain SPO22, hits give low values 0.949 | locus YIL125W, strain kgd1, hits give low values 0.983 | locus YIR030C, strain dcg1, hits give low values 0.981 | locus YJL092W, strain hpr5, hits give low values 0.973 | locus YJL095W, strain BCK1 (second series), hits give low values 0.977 | locus YJL095W, strain BCK1, hits give low values 1.02 | locus YJL115W, strain asf1, hits give low values 0.987 | locus YJL129C, strain trk1, hits give low values 0.966 | locus YJL134W, strain LCB3, hits give low values 0.989 | locus YJL154C, strain vps35, hits give low values 0.996 | locus YJL164C, strain tpk1, hits give low values 1.02 | locus YJL166W, strain qcr8, hits give low values 0.976
